High-throughput results: PubChem BioAssay, National Center for Advancing Translational Sciences (NCATS)
Compounds with a hit are over-represented: about 12% of the library has one in this group of screens.
Shiga inhibitor = A qHTS for Small Molecule Inhibitors of Shiga Toxin; Vero cells, Shiga toxin protein synthesis inhibition reporter; inhibition, % at 38.7 µM; 9.2% of 290,000 active; AID 2315, 2010; in the data active = inhibition mostly above about 28%, no sharp cut-off; inactive = mostly below about 43%; note: 0% is about no effect
SARS PLP yeast = qHTS of Yeast-based Assay for SARS-CoV PLP. S. cerevisiae expressing SARS-CoV PLpro, growth rescue. Potency, µM (titrated, usually from 32.9 µM), for inactives: top-dose activity, positive = growth rescue, hits mostly activators. 0.19% of 330,000 active. AID 485353, 2010; note: potency is the fitted concentration of half-maximal effect; 0% is about no effect; nearly all actives have a fitted effect of over 55% in size
CHX counter = Cycloheximide Counterscreen for Small Molecule Inhibitors of Shiga Toxin; max response, %; 12% of 300,000 active; AID 2314, 2010; cell reporter, cycloheximide protein synthesis inhibition counterscreen; in the data active = max response mostly above about 13%, no sharp cut-off; inactive = mostly below about 14%; note: read at 38.3 µM for the half of the compounds with a filed dose; 0% is about no effect
NS1 inh = qHTS Assay for Inhibitors of Influenza NS1 Protein Function; Potency, µM (series often up to 46.1 µM), without a hit: at the highest dose activity, positive = more growth; 0.4% of 270,000 active; AID 2326, 2010; note: potency is the fitted concentration of half-maximal effect; actives are rising curves; nearly all actives have a fitted effect of over 50% in size
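OD600 was taken as the measure of yeast growth restored by compound in an NS1-expressing S. cerevisiae strain. Cells had been washed out of glucose medium and diluted 1:100 into galactose -URA medium, pH 6.0.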
The depositor's hits bear a star; ? = inconclusive; . = no result given; [ ] = remark or other dose. Unless noted, calls come from the whole dose curve.

SMILES | Shiga inhibitor | SARS PLP yeast | CHX counter | NS1 inh
Cc1ccc(S(=O)(=O)N2CCOCC2)cc1NC(=O)COc1ccccc1Cc1ccccc1 | . | -4% | . | .
O=C(COC(=O)CNC(=O)c1ccccc1F)Nc1cccnc1Cl | -7 | -5% | -1 | .
COc1ccc(OC)c(NC(=O)NCc2cccnc2)c1 | 17 | 1% | -3 | -1%
COc1ccc(C[C@@H](N)c2ccc(OC)cc2)cc1 | . | . | . | -6%
O=C(COc1ccccc1)Nc1nc2cc3c(cc2s1)OCCO3 | 19 | 3% | 28* | 6%
COc1ccccc1-c1cc(C(=O)N2CCN(c3ccccc3)CC2)no1 | 2 | -5% | -2 | -14%
Cc1cc(C(=O)N/N=C/c2ccccn2)n[nH]1 | 38 | 0% | 18* | 7%
CCOc1cc(/C=C/C(=O)O)ccc1OCc1ccccc1 | 12 | 2% | 16 | .
CC[C@H](C)[C@H](NC(=O)[C@H](Cc1ccccc1)NC(=O)[C@H](CC(C)C)NC(=O)[C@H](CCSC)NC(=O)[C@H](CCC(=O)O)NC(=O)[C@H](CCC(=O)O)NC(=O)[C@H](CC(=O)O)NC(=O)[C@H](CO)NC(=O)[C@@H]1CCCN1C(=O)[C@H](CCCCN)NC(=O)[C@@H](N)[C@@H](C)O)C(=O)N[C@@H](Cc1ccc(O)cc1)C(=O)NCC(=O)N[C@@H](Cc1cnc[nH]1)C(=O)N[C@@H](Cc1ccc(O)cc1)C(=O)N[C@@H](CCCCN)C(=O)N[C@@H](CCC(N)=O)C(=O)N[C@@H](C)C(=O)N[C@H](C(=O)N[C@H](C(=O)NCC(=O)N[C@@H](CC(=O)O)C(=O)N[C@H](C(=O)N[C@@H](CC(N)=O)C(=O)N[C@H](C(=O)N[C@@H](CCC(=O)O)C(=O)N[C@@H](CCCNC(=N)N)C(=O)N1CCC[C@H]1C(=O)NCC(=O)N[C@@H](CCSC)C(=O)N[C@@H](CC(C)C)C(=O)N[C@@H](CC(=O)O)C(=O)N[C@@H](Cc1ccccc1)C(=O)N[C@H](C(=O)O)[C@@H](C)O)[C@@H](C)O)[C@@H](C)CC)C(C)C)[C@@H](C)O | 2 | . | -9 | .
O=C(CCSc1ccccc1)NC1CCCC1 | 42 | -4% | 28* | -8%
O=C1OC(C(=O)Nc2nccs2)Cc2ccccc21 (stereo not drawn) | 3 | 9% | 9 | 5%
Cc1ccc(C(=O)N(CCCN(C)C)c2nc3ccc(Cl)cc3s2)cc1C | -32 | -5% | -7 | .
COc1cc2c(cc1OC)-c1nnc(C)n1C(C)(C)C2 | -17 | 1% | -5 | 2%
O=C(/C=C/c1c(Cl)cccc1Cl)NCc1ccco1 | -8 | 9% | 13 | 1%
O=Cc1cccn1Cc1ccccc1[N+](=O)[O-] | 13 | -12% | 33* | 21%
Cc1cc(C(=O)N/N=C2\CC(=O)CC(C)(C)C2)c(C)n1-c1ccccc1 | 89* | -3% | 87* | ?
Cc1ccc(Nc2ncnc3c2cnn3C)cc1 | 61* | 1% | 27* | -7%
Cc1ccnc2nc(C(=O)Nc3ccc(N4CCOCC4)cc3)nn12 | 74* | 0% | 28* | 4%
Cc1nc2cc(-c3ccc(F)cc3)[nH]n2c(=O)c1C | 84* | 0% | 32* | 20%
CCOC(=O)c1cccc(NC(=O)CCc2ccccc2)c1 | 55 | -2% | 16* | -33%
CO/N=C/c1ccc(Oc2ccc(C)cc2)c([N+](=O)[O-])c1 | 64 | -3% | 43* | .
O=c1c2ccccc2c(C=Nc2cccc(S(=O)(=O)NCc3ccco3)c2)c(O)n1-c1ccc(Cl)cn1 | 51* | 3% | 44* | 28%
CC(=O)N/C(=N/c1nc(C)cc(C)n1)Nc1ccc(NC(C)=O)cc1 | -10 | 7% | 1 | -7%
CCS(=O)(=O)N1CCN(S(=O)(=O)c2ccc(Cl)s2)CC1 | -12 | 0% | -4 | 19%
Brc1ccc(-c2noc(-c3ccccn3)n2)o1 | 81* | -3% | 45* | -33%
SMILES | Shiga inhibitor | SARS PLP yeast | CHX counter | NS1 inh
Fc1ccc(-c2ccnn2-c2ccccc2)cc1 | 22 | -1% | 14 | 9%
CN1CCN(CC(=O)Nc2ccc(OCc3ccccc3)cc2)CC1 | 64 | 9%[6.58 µM] | 36* | -6%
CC(=O)c1ccc(-c2nc3ccccc3n2C)o1 | 57* | -9% | 36* | -18%
CCOC(=O)CC(NC(=O)c1cc2cccc(OC)c2oc1=O)c1ccc(OC)cc1 (stereo not drawn) | 102* | -1% | 44* | -9%
CCCCC(=O)OCC(=O)c1[nH]c(C)c(C(=O)OCC)c1C | 84* | 8% | 31* | 0%
CSc1ccccc1NC(=O)Nc1ccccc1 | 91* | -17% | 25* | -74%
COc1ccc(C(=O)NNC(=O)CCC(=O)Nc2ccc(C)cc2C)cc1 | -7 | 6% | -5 | -6%
O=C(COC(=O)Cn1cnc2ccccc21)Nc1cc(S(=O)(=O)N2CCOCC2)ccc1Cl | 6 | -1% | -7 | -6%
Cc1cc(C)cc(OCC(=O)O/N=C(\N)c2ccccn2)c1 | 68 | 0% | 31 | -59%
CC(=O)c1ccc(NC(=O)C2CCN(S(=O)(=O)c3cccs3)CC2)cc1 | 44* | 1% | 44* | -2%
O=C(Nc1ccccc1C(=O)Nc1ccc2c(c1)OCO2)c1cccs1 | 43 | -10% | 17* | -2%
Cc1cc(C(=O)CN2C(=O)C(=O)N(Cc3ccccc3)C2=O)c(C)n1Cc1ccccc1 | . | -4% | . | .
CC(=O)N1CCN(Cc2nc3cc(NC(=O)c4cccc(Br)c4)ccc3n2C)CC1 | 24 | 0% | 13 | -3%
O=c1cc(CSc2nc3ccccc3[nH]2)c2ccccc2[nH]1 | 53* | 15% | 28* | -5%
Cc1cccc(N2CCN(C(=O)c3ccc4ncsc4c3)CC2)c1C | 72* | -1% | 30* | -3%
O=c1c2c(-c3cccs3)csc2ncn1-c1ccc(Br)cc1 | 16 | -13% | 1 | 5%
CCCc1cc(C(=O)Nc2ccc(C)cc2)no1 | 127* | 1% | 34* | -12%
Cc1cc(=O)[nH]c(SCc2ccc(Cl)cc2Cl)n1 | -6 | 0% | -4 | -6%
CCOc1ncccc1C(=O)OCC(=O)c1ccc(F)cc1 | 15 | -1% | 1 | 0%
N#C/C(=N\Nc1ccc(F)cc1)C(=O)C1CC1 | 29 | -4% | 20 | -77%
Cc1ccc(F)cc1NC(=O)N1CCNC(=O)C1CC(=O)Nc1cc(Cl)ccc1Cl (stereo not drawn) | 10 | 4% | -1 | -8%
O=C(N/N=C/c1cccc(F)c1)c1csc2c1CCCC2 | 95* | -8% | 55* | -57%
Cc1[nH]n(-c2nc(-c3cccc([N+](=O)[O-])c3)cs2)c(=O)c1C | 54* | -16% | 37* | 15%
O=C(Nc1ccc2c(c1)OCCO2)c1cccc(Cl)c1 | . | -13% | 44* | -101%
Cc1nc(/C=C/c2ccccc2)[nH]c(=O)c1-c1ccccc1 | 94* | 13% | 33* | 4%
SMILES | Shiga inhibitor | SARS PLP yeast | CHX counter | NS1 inh
CC(=O)Nc1sc(N/N=C/c2ccc(N(C)C)cc2)nc1-c1ccc(C)cc1 | 58* | 5% | 25* | 3%
Cc1cc(C)n2nc(SC(C)C(=O)N3CCOCC3)nc2n1 (stereo not drawn) | . | 2% | . | .
Cn1cnnc1SCC(=O)c1cc2ccccc2o1 | 12 | 2% | 10 | .
COc1cc(OC)cc(-c2nn[nH]n2)c1 | -15 | 8% | -3 | 5%
COc1ccc(Nc2nc3ccccc3n3cnnc23)cc1 | -7 | -6% | -2 | -48%
CSc1nc(NCc2ccco2)c2c3c(sc2n1)CN(C)CC3 | -13 | 0% | -3 | 3%
O=C(Cc1ccccc1)NCCc1c[nH]c2ccccc12 | 7 | ? | -2 | 12%
CNCc1ccccc1OCc1ccc(F)cc1 | -12 | 0% | -3 | 2%
Nc1nccc(-c2cc(-c3ccc(Cl)cc3Cl)no2)n1 | 54* | -2% | 42* | -8%
Cc1cc(C(=O)Nc2nnc(C(F)(F)F)s2)no1 | 21 | -31% | 11 | -99%
CC(C)c1ccc(OCc2ccc(C(=O)N(C)C)o2)cc1 | 151* | -6% | 65* | -34%
Cc1ccc(CN(C)C(=O)c2cc(COc3ccc(F)cc3Cl)on2)o1 | 50* | -3% | 31* | -1%
Cc1cc(OCCCC(=O)NNC(=O)c2ccncc2)ccc1Cl | 16 | -5% | -2 | 4%
